HTT cytoprotect: qHTS Multiplex Assay to Identify Dual Action Probes in a Cell Model of Huntington: Cytoprotection (ATP). PC12 HTT-Q103 induced, cytoprotection, ATP luminescence, 40 h. 230,000 tested, 0.14% active. Potency, µM (series often up to 56.4 µM), hits mostly activators; active = well fitted curve in the direction sought with a large enough effect; inconclusive = small, poorly fitted or top-dose-only effect, or another doubt; inactive = no such curve, though single readings can be large; an effect the other way counts as inactive or inconclusive; also: nearly all actives have a fitted effect of over 45% in size
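Rat PC12, Q103 Htt exon1-GFP fusion, ecdysone promoter; tebufenozide inducer 100 nM final; compound titration; qHTS, 1500 cells/well; ATPlite luminescent read.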
HPGD block: qHTS Assay for Inhibitors of HPGD (15-Hydroxyprostaglandin Dehydrogenase). 15-hydroxyprostaglandin dehydrogenase [NAD(+)] (Homo sapiens), P15428. purified HPGD, NADH fluorescence kinetic, PGE2 substrate. Potency, µM, most hits filed as inhibitors. 150,000 tested, 4.3% active. AID 894, 2007
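NADH formation kinetics: reaction with 30 uM PGE2 and 1 mM NAD+ (final), 20 nM enzyme, Tris-HCl pH 8 with Tween 20, after 15 min compound preincubation at room temperature. Fluorescence change, last versus first of five reads.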
ALDH1A1 inh: qHTS Assay for Inhibitors of Aldehyde Dehydrogenase 1 (ALDH1A1); 220,000 tested, 7.3% active; Potency, µM (highest dose often 75.3 µM), hits mostly inhibitors; Purified ALDH1A1, NADH fluorescence, propionaldehyde substrate; AID 1030, 2008; Aldehyde dehydrogenase 1A1 (Homo sapiens), P00352
RGS12 GoLoco inh: qHTS Assay for Inhibitors of RGS12 GoLoco Motif Activity (Red Fluorophore) | 230,000 tested, 0.44% active | Gai1:RGS12 GoLoco peptide FP, rhodamine, 10 min | Potency, µM (titrated, usually from 61.6 µM), hits mostly inhibitors | Guanine nucleotide-binding protein G(i) subunit alpha-1 (Homo sapiens), P63096; active = well fitted inhibition curve with a large enough effect, not every such curve was filed as active; inactive = no such curve, though single readings can be large or run the other way; also: nearly all actives have a fitted effect of over 30% in size
Target sequence (P63096 whole entry, looked up): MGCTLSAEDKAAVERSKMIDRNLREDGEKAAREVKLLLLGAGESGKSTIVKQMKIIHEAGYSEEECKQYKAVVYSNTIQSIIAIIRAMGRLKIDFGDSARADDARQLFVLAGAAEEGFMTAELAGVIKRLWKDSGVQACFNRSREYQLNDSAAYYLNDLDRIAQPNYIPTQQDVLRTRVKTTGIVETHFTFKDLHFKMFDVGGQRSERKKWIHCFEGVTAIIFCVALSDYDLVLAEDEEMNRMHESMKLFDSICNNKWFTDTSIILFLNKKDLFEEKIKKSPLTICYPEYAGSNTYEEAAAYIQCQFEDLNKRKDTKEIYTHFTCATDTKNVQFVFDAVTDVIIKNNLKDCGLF
HttQ103 aggreg: qHTS Multiplex Assay to Identify Dual Action Probes in a Cell Model of Huntington: Aggregate Formation (GFP). PC12 HttQ103-GFP aggregates, Acumen cytometry, 40 h. Potency, µM (doses to about 46.1 µM), most hits filed as inhibitors. 220,000 tested, 1.1% active. AID 1688, 2009; active = well fitted curve in the direction sought with a large enough effect; inconclusive = small, poorly fitted or top-dose-only effect, or another doubt; inactive = no such curve, though single readings can be large; an effect the other way counts as inactive or inconclusive; also: nearly all actives have a fitted effect of over 60% in size
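Aggregate formation scored by laser-scanning cytometer (488 excitation, 500–530 emission) in lysed PC12 cells expressing Q103-GFP after 100 nM tebufenozide induction; library tested in dose series, with ATPLite reagent added in the multiplex.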
PNC assembly inh: High Content Assay for Compounds that inhibit the Assembly of the Perinucleolar Compartment; PC3M PTB-GFP, PNC prevalence imaging, 16 h; stronger effect = lower value; activity change (PNC), negative = inhibition, % at 10 µM; 140,000 tested, 3.1% active; AID 2417, 2010;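 active = readout at or below -70, meaning at least 70% loss of cells showing the perinucleolar compartment, a nuclear body marking cancer cells; inconclusive = readout between -30 and a set limit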
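Read-out is percentage of cells bearing a perinucleolar compartment, from automated 20x imaging of fixed, Hoechst-stained PC3M PTB-GFP cells. Cells were seeded 4 h, then exposed 16 h to compound (23 nl of library stock) in duplicate plates.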
Numbers stand for hits; ! = a repeat was not active; [ ] = remark or other dose. Shown are actives, neighbours in structure and some others; about 11% of the full set was active somewhere. Unless noted, calls follow the shape of the dose curve; as a rule, active = well fitted inhibition curve with a large enough effect (not every such curve was filed as active); inconclusive = small, poorly fitted or top-dose-only effect, or another doubt; inactive = no such curve, though single readings can be large or run the other way.

For Cc1cccc(C)c1NC(=O)CSc1nnc(-c2ccncc2)n1Cc1ccco1 the results were HTT cytoprotect inactive, HPGD block inactive, ALDH1A1 inh inactive, RGS12 GoLoco inh inactive, HttQ103 aggreg inactive and PNC assembly inh inactive.
`C=CCn1c(SCC(=O)Nc2sccc2C(N)=O)nc2sc(CC)cc2c1=O` gave HTT cytoprotect inactive, HPGD block inactive, ALDH1A1 inh inconclusive, RGS12 GoLoco inh inactive, HttQ103 aggreg inactive and PNC assembly inh inactive.
For O=C(CSCc1c(Cl)cccc1Cl)NN=C1CCCC1 the results were HTT cytoprotect inactive, ALDH1A1 inh 1.6µM, RGS12 GoLoco inh inactive and HttQ103 aggreg inactive.
For Cc1cc(O)c(-c2n[nH]c3c2C(c2cccc(O)c2)N(Cc2cccnc2)C3=O)cc1Cl (stereo not given) the results were HTT cytoprotect inactive[0.074 µM], HPGD block inactive, ALDH1A1 inh inactive, RGS12 GoLoco inh inactive, HttQ103 aggreg inconclusive and PNC assembly inh inconclusive.
For CC[C@H](C)[C@@H](NC(=O)O[C@@H]1C(=O)c2ccc(OC)cc2O[C@H]1c1ccc2c(c1)OCO2)C(=O)OC the results were HTT cytoprotect inactive, HPGD block inactive, ALDH1A1 inh inconclusive and RGS12 GoLoco inh inactive.
For Nc1ncn([C@@H]2O[C@H](CO)[C@@H](O)[C@H]2O)c(=O)n1 the results were HTT cytoprotect inactive, HPGD block inactive, ALDH1A1 inh 22.4µM!, RGS12 GoLoco inh inactive and HttQ103 aggreg 12.6µM.
Screening CCN(CC)C(=O)c1ccc(-c2ccccc2)cc1 returned HPGD block 0.63µM, ALDH1A1 inh inconclusive, RGS12 GoLoco inh inactive, HttQ103 aggreg inactive and PNC assembly inh inactive.
Screening CCCCOc1ccc(/C=C/C(=O)Nc2ccc([N+](=O)[O-])cc2C)cc1 returned HTT cytoprotect inactive[10 µM], HPGD block inactive, ALDH1A1 inh inactive, RGS12 GoLoco inh inactive, HttQ103 aggreg inactive and PNC assembly inh inconclusive.
COc1ccc(N2CCN(CC(O)c3c[nH]c4ccc(OC)cc34)CC2C)cc1 (stereo not given) was read as HTT cytoprotect inactive, HPGD block inactive, ALDH1A1 inh inactive, RGS12 GoLoco inh inactive, HttQ103 aggreg 13µM and PNC assembly inh inactive.
`O=C(Nc1ccc(Oc2ccc(NC(=O)C3CCCO3)cc2)cc1)C1CCCO1` (stereo not given) gave HTT cytoprotect inactive[10 µM], HPGD block 1.41µM, ALDH1A1 inh inconclusive, RGS12 GoLoco inh inactive, HttQ103 aggreg inactive[9.22 µM] and PNC assembly inh inactive.
Screening O=C(CN1CCN(c2ccc(Cl)cc2)CC1)c1ccc2c(c1)OCO2 returned HTT cytoprotect inactive, HPGD block inactive, ALDH1A1 inh 8.91µM, RGS12 GoLoco inh inactive, HttQ103 aggreg inactive and PNC assembly inh inactive.
Screening O=C(Cc1ccc2c(c1)CCCC2)Nc1ccc2ccccc2c1 returned HPGD block inconclusive, ALDH1A1 inh 22.4µM, RGS12 GoLoco inh inactive, HttQ103 aggreg inactive and PNC assembly inh inconclusive.
Screening CC(=O)c1ccc(NC(=O)COC(=O)c2ccccc2Sc2ccccc2C#N)cc1 returned HTT cytoprotect inactive[10 µM], HPGD block inconclusive, ALDH1A1 inh inactive, RGS12 GoLoco inh inactive, HttQ103 aggreg inactive and PNC assembly inh inactive.
`CC(=O)Nc1nonc1-c1nc2ccccc2n1CCC#N` gave HTT cytoprotect inactive[10 µM], HPGD block inactive, ALDH1A1 inh inconclusive, RGS12 GoLoco inh inactive, HttQ103 aggreg inactive and PNC assembly inh inactive.
`CN(Cc1ccco1)S(=O)(=O)c1ccc2c(c1)CCN2C(=O)CCC(=O)O` gave HPGD block 14µM, ALDH1A1 inh inactive, RGS12 GoLoco inh inactive, HttQ103 aggreg inactive and PNC assembly inh inactive.
N#C/C(=C\c1ccco1)C(=O)NCC1CCCO1 (stereo not given) was read as HTT cytoprotect inactive[10 µM], HPGD block inactive, ALDH1A1 inh inactive, RGS12 GoLoco inh inactive, HttQ103 aggreg inactive and PNC assembly inh inactive.
Screening CCN1CCCC1Cn1c(-c2ccccc2)nc2c(NCCOC)nc(C)nc21 (stereo not given) returned HTT cytoprotect inactive, HPGD block inconclusive, ALDH1A1 inh inconclusive and RGS12 GoLoco inh inactive.

Screening data as filed in PubChem.
